The test has as its target FokI endonuclease wild-type (Flavobacterium okeanokoites, UniProt P14870 P14870:2-579). Briefly: filter; with poly(dI-dC), 1 mM EDTA, 22 C. The conditions noted are these: tags: expressed in E. coli RR1 from pRRSfokIR; label: 32P. The method, then: The filter binding assays were performed in duplicate using *Fok*I or mutant enzymes and the four different synthetic substrates, SEQ ID NO:12, SEQ ID NO:13, hemi-methylated oligonucleotide of SEQ ID NO:12 and hemi-methylated oligonucleotide of SEQ ID NO:13. Nine different concentrations for each of the enzymes were made by serial dilutions ([…], 2000, 667, 222, 74.1, 24.7, 8.23, 2.74 and 0.914 nM). The enzymes were mixed with 40 nM of each labelled substrate along with 50 μg/ml p(dI-dC) and 50 μg/ml BSA in 50 μl of buffer A[10 mM Tris. phosphate (pH 8.0), 7 mM 2-mercaptoethanol, 1 mM EDTA, 50 mM NaCl, and 10% (vol/vol) glycerol]. The samples were incubated at 22° C. for 1 hr and then loaded on to nitrocellulose filters. The filters were washed twice with 0.5 ml of buffer A, dried and counted using the scintillation counter.
Why does the four amino-acid residue insertions enable the mutant enzymes to cleave hemi-methylated DNA and not the larger inserts? The four codon insertions could increase the affinity of the mutants for the hemi-methylated DNA. The binding affinities of wild-type enzyme and both four codon insertion mutants were compared by filter binding assays using the synthetic oligonucleotide substrates (FIGS. 9A, 9B and 9C). The binding affinities were measured in the presence of non-specific DNA, poly dI-dC.

Chain of FokI endonuclease wild-type (P14870 2-579, one chain of several): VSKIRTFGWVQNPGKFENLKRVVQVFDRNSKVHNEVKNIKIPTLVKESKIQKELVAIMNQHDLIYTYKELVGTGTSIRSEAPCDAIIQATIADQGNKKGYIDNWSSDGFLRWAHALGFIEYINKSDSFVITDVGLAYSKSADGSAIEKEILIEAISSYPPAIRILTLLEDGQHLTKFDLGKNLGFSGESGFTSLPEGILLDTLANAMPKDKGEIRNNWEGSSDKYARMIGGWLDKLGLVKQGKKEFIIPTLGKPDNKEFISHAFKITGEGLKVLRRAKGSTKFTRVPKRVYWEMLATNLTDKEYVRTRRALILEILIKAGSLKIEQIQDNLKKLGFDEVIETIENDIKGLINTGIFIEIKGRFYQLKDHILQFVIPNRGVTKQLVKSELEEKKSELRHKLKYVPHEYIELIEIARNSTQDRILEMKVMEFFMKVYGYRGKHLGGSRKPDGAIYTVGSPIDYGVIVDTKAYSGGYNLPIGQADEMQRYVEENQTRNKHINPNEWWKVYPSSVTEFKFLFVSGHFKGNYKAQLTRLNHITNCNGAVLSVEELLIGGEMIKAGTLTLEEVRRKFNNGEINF

B1: hemi-methylated substrate (GGATG strand) (dsDNA)
DNA 1: CTAGAGTCAGAATTCGAAGACTTGCCGGATGATCTGCAGGCCAGCTGTGGCGTCTAAATTGA
DNA 2: AGCTTCAATTTAGACGCCACAGCTGGCCTGCAGATCATCCGGCAAGTCTTCGAATTCTGACT
modifications: N6-methyladenine in GGATG strand of FokI site
Take B1: the binding signal is ~100 fold less efficient than unmethylated.

B2: hemi-methylated substrate (CATCC strand) (dsDNA)
DNA 1: CTAGAGTCAGAATTCGAAGACTTGCCGGATGATCTGCAGGCCAGCTGTGGCGTCTAAATTGA
DNA 2: AGCTTCAATTTAGACGCCACAGCTGGCCTGCAGATCATCCGGCAAGTCTTCGAATTCTGACT
modifications: N6-methyladenine in CATCC strand of FokI site
B2: the binding signal is ~100 fold less efficient than unmethylated.

B3: fully methylated substrate (dsDNA)
DNA 1: CTAGAGTCAGAATTCGAAGACTTGCCGGATGATCTGCAGGCCAGCTGTGGCGTCTAAATTGA
DNA 2: AGCTTCAATTTAGACGCCACAGCTGGCCTGCAGATCATCCGGCAAGTCTTCGAATTCTGACT
modifications: N6-methyladenine in both strands of FokI site
For the molecule B3, the binding signal is ~100 fold less efficient than unmethylated.

Source of the values: US5487994, “Insertion and deletion mutants of FokI restriction endonuclease” (The Johns Hopkins University).
